From the OligoGym collection

target: ZFAND2A; assay: pooled miR-30 sensor sort-seq; sequence = guide strand; settings: shRNA
Also: reference of the scale not given here.

Row | Sequence | sensor-assay potency score (higher = more potent)
1 | AGTCTTTTCTGAACAATGCTTC | -1.25
2 | TTCTGAACAATGCTTCCCCAAA | -1.18
3 | TACTGGGACGAGCACATCCTTC | -1.34
4 | TACTGGAAGAAAATCTAGCTGC | 0.313
5 | TTCTCTTTCTTCTTCCCAGGGT | 0.483
6 | TACCATCTGCAGCATCTCTTTC | -0.989
7 | TTGGGCACATACCATCTGCAGC | -1.16
8 | TTACAGAGTGGGCATACTGGGA | -0.899
9 | TTTTACTGGAAGAAAATCTAGC | -0.26
10 | TCTCTTTCTTCTTGCAGCCCTC | -1.15
11 | TTTCTGAACAATGCTTCCCCAA | -0.747

target: ZFAND6; assay: as above; settings: shRNA

Row | Sequence | sensor-assay potency score (higher = more potent)
12 | TTCCTGCACATGAAACAGCGAT | -1.19
13 | TCTACCATTACTACTATTCTGT | 0.0585
14 | TTATTCTACCATTACTACTATT | -1.18
15 | TTCCATAAAATCCACAGCCAGT | -1.07
16 | AAGATGTAGAGTCTAATGCTGA | -0.785
17 | TTTCTCAGCAGCATCGGCTTTG | -0.787
18 | TACTACTATTCTGTCTTTGAAG | -0.924
19 | TTTTCACCAACAACTACTGGAT | -0.128
20 | TTGTGTACATCTGAGTAACGGT | -0.562
21 | TAGAGTCTAATGCTGACTGGGC | -0.0965
22 | TAGCATACTGAACACATGCCAT | -0.592
23 | TAGATGAAGATGTAGAGTCTAA | -0.473

target: ZFHX4; assay: as above; settings: shRNA

Row | Sequence | sensor-assay potency score (higher = more potent)
24 | TTTGTTACCAATACTATCGGTG | -0.044
25 | TTCTTCTGTACCTTCTGCCTGT | 0.382
26 | TTGCTCTCTGACATCTTGCTAG | -0.546
27 | TTTGTCATCGCAGACCTCCGTG | -0.26
28 | TAACATTTCACATTCTTGCATG | -0.369
29 | TTTATTTCTCTGTCGTTCCTTA | 0.274
30 | TTGATCTTGCAGTGTGTCGGGG | 0.234
31 | ATCGCTAACACAACCATCGAAT | -0.685
32 | TTGAAGTTCAGCTTCACTCAGT | 0.0714
33 | TTGCTTGTTCGAATGTACCGTT | 0.0955
34 | TAGAGCTACTATCACTTCCTAC | -0.103
35 | TTTGTTGCTGAGGACGTCCTGA | -0.337

target: ZFP62; assay: as above; settings: shRNA

Row | Sequence | sensor-assay potency score (higher = more potent)
36 | TATGTAATTTCTTAACAGCATT | -1.56
37 | TTGAGTGTGAGATGTAGGCTTT | -0.179
38 | TTTTATGTTGAACAAGGCGGGA | -0.995
